Screening data as filed in PubChem.
A selection: hits, their analogues and other compounds. The true share with any hit is near 2.5%.
Mcl1 Noxa PPI – Mcl-1/Noxa interaction inhibition; inhibition, % at 21.7 µM; 1.5% of 220,000 active; TR-FRET Mcl-1/Noxa peptide binding, 2 h;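 active = compounds that cut the protein-peptide binding signal by more than 50% relative to plate controls in a single-dose test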;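 note: His-tagged Mcl-1 with rhodamine Noxa BH3 peptide and terbium anti-His antibody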
Target sequence (Q07820 whole entry, looked up): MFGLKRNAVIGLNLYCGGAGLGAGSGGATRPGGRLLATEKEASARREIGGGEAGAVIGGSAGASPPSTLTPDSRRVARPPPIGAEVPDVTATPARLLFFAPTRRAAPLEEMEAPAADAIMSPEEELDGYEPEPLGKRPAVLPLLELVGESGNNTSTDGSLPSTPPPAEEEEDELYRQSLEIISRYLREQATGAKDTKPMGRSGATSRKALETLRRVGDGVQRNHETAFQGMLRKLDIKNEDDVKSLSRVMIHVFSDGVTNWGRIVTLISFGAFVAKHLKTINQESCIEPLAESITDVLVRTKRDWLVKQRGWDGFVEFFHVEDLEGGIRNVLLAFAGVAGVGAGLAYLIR
Mcl1-Bid inh – disrupts binding of human Mcl-1 to Bid peptide. TR-FRET Mcl-1/Bid-Dy647 peptide binding, 1536-well. Q07820. 0.97% of 220,000 active. inhibition, % at 21.7 µM;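 active = compounds that cut the binding signal by more than half at the single screening dose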;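 note: His-tagged Mcl-1 with europium anti-His antibody binding Bid BH3 peptide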
Mcl-1 Bim block – inhibitors of Bim-Mcl-1 interaction, human | Q07820 | Bead-based flow cytometry, Bim peptide-Mcl-1 binding | inhibition, % at 10 µM | 0.1% of 190,000 active | AID 1009; in the data active = inhibition above about 40%
14-3-3 Bad PPI – disrupts binding of bovine 14-3-3 zeta to phospho-Bad peptide; P63103; TR-FRET 14-3-3zeta/Dy647-pBad peptide displacement, 1 h; inhibition, % at 21.7 µM; 0.71% of 220,000 active;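 active = inhibition above about 70%, limit read from the data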
MCL1-BIM inh – disrupts human MCL1 binding to BIM-BH3 peptide. inhibition, % at 10.9 µM. AID 2057. 0.68% of 320,000 active. GST-MCL1 / FITC-Bim-BH3 fluorescence polarization;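 active = inhibition above the mean inhibition of all tested compounds plus 3 SD, set per campaign, cut at about 40% in these data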;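 note: higher means more loss of mP so more displacement of Bim peptide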
Bcl-xL conf – Bcl-xL (human) inhibition, MCL1 counter-screen confirmation | shares compounds with MCL1-BIM inh | GST-Bcl-xL / FITC-Bim BH3 peptide FP binding | inhibition, % at 10.9 µM | 54% of 1,700 active | AID 2166;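 active = inhibition above a cutoff equal to the mean inhibition of all tested compounds plus 3 SD, cut at about 30% in these data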
Target sequence (Q07817 whole entry, looked up): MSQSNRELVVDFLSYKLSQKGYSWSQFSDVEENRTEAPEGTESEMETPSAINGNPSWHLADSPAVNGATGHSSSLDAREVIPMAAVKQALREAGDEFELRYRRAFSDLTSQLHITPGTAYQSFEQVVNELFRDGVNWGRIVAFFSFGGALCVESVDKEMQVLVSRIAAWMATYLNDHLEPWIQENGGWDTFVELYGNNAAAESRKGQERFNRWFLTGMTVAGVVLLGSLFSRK
MCL1 inh confirm – MCL1-BIM-BH3 interaction inhibition, confirmation. GST-MCL1 / FITC-Bim-BH3 fluorescence polarization. shares compounds with MCL1-BIM inh. inhibition, % at 10.9 µM. 61% of 1,700 active;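 active = inhibition above the average of all tested compounds plus 3 SD, cut at about 40% in these data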
A number is an active result; . = inactive; / = no result shown; + = active, no number; [ ] = another dose, or the depositor's remark.

SMILES	Mcl1 Noxa PPI	Mcl1-Bid inh	Mcl-1 Bim block	14-3-3 Bad PPI	MCL1-BIM inh	Bcl-xL conf	MCL1 inh confirm
CN(C)S(=O)(=O)c1cc(S(=O)(=O)N(C)C)c(Cl)cc1N	.	70	.	.	.	/	/
CCOc1cc(/C=C(\C#N)c2[nH]nc(N)c2C#N)ccc1O	77.5	.	.	.	.	/	/
Nc1cccc(C(=O)OCC(=O)Nc2cccc3c2C(=O)c2ccccc2C3=O)c1	64.1	77.4	.	.	118.5	107.1	146.2
CCn1cc(C(=O)NN)c(=O)c2cc(F)c(N3CCOCC3)cc21	/	/	/	/	41.1	.	.
C/C(=N\NC(=O)c1ccccn1)c1ccc(Cl)cc1	.	.	/	.	.	/	/
CC(C)(C)OC(=O)NC(Cc1ccccc1)C(=O)N1CCC(C(=O)NCC(=O)Nc2ccc(F)cc2)CC1 (configuration not stated)	/	/	/	/	122.0	111.3	141.4
O=[N+]([O-])c1ccc(Nc2ccccc2)c2nonc12	/	/	/	/	.	/	/
Cc1cc(NC(=O)Cc2cccs2)no1	102	.	.	.	62	.	69
CC1(OC(=O)c2cnc3ccccc3n2)C(=O)C=C2C=C(C3CC3)OC=C2C1=O (configuration not stated)	/	/	/	/	130	81	117
c1ccc(C2Nc3cccc4cccc(c34)N2)cc1	/	/	/	/	51.8	40.1	55.0
c1ccc(Cc2ccc(OCCn3cncn3)cc2)cc1	.	.	.	.	.	/	/
CCC(=O)OC1(C)C(=O)C=C2C=C(C3CC3)OC=C2C1=O (configuration not stated)	/	/	/	/	63	.	.
c1ccc(-c2ccccc2OCCOCCN2CCNCC2)cc1	.	.	.	.	.	/	/
COc1cc2cncc(Cc3ccc(Cl)cc3)c2cc1OC	/	/	/	/	.	/	/
C=CCNc1nc(C2(C)CC3(CC(C)OC3=O)C(=O)O2)cs1 (configuration not stated)	.	.	.	.	.	/	/
O=[N+]([O-])c1ccc2nc(SCc3cn4ccccc4n3)[nH]c2c1	.	.	.	.	.	/	/
Cn1c(O)c(N=NC(=O)c2cc(-c3cccs3)nc3ccccc23)c2ccccc21	.	.	.	.	.	/	/
C=CCOCCN(CCOCC=C)C1=NS(=O)(=O)c2ccccc21	.	.	.	.	.	/	/
CCc1nnc(NC(=O)c2cc(-c3ccco3)nc3ccccc23)s1	82.1	.	.	.	51.2	31.6	72.3
CSc1nnc(-c2ccco2)c(-c2ccco2)n1	78	.	.	.	42	.	56
Nc1c(C(=O)N/N=C/c2cccnc2)oc2nc(-c3ccco3)cc(-c3ccco3)c12	.	.	/	.	61	.	.
Clc1ccc(OCc2nc3ccccc3[nH]2)cc1	.	.	.	.	.	/	/
CN1c2ccccc2C(C)(C)[C@]12C=Cc1cc(O)ccc1O2	.	.	.	.	.	/	/
COc1ccc(-c2c(C)c3ccc(O)cc3oc2=O)cc1OC	/	/	/	/	.	/	/
CCOC(=O)C1CCCCN1Cc1cccc(OCc2ccccc2)c1 (configuration not stated)	/	/	/	/	.	/	/
SMILES	Mcl1 Noxa PPI	Mcl1-Bid inh	Mcl-1 Bim block	14-3-3 Bad PPI	MCL1-BIM inh	Bcl-xL conf	MCL1 inh confirm
Cc1ccc(NC(=O)c2cccnc2)cc1S(=O)(=O)N(C)C	.	.	.	.	.	/	/
Brc1ccc(C2Nc3cccc4cccc(c34)N2)o1	65.1	.	.	.	54.5	.	.
O=S(=O)([O-])C(c1ccccc1)[n+]1ccccc1 (configuration not stated)	/	/	/	/	47	.	.
O=C(NC(NCc1ccccc1)C(Cl)(Cl)Cl)c1cccnc1 (configuration not stated)	.	.	.	.	.	/	/
BrC(=C\c1ccccc1)/C=N/N1CCN(c2ccccc2)CC1	.	.	43.0	.	.	/	/
O=C(Nc1ccc(Cl)cc1)c1ccc2c(=O)n3c(nc2c1)CCCCC3	/	/	/	/	.	/	/
N#CC1=C(N)Oc2cc(O)c(Cl)cc2C1c1ccccc1F (configuration not stated)	/	/	/	/	56.6	91.0	118.3
CCc1ccccc1N(CC(=O)OC)S(C)(=O)=O	.	.	.	.	.	/	/
COc1ccc(/C=c2\s/c(=C/C(=O)c3ccc(C)cc3)[nH]c2=O)c(OC)c1	.	.	.	.	105	88	97
Nc1ccc(-c2c3ccc(=O)cc-3oc3cc(O)ccc23)cc1C(=O)O	/	/	/	/	117.9	104.1	111.9
COc1ccc(C2CC(=O)C(C=NCCCO)=C(O)C2)cc1 (configuration not stated)	/	/	/	/	80	61	85
CC(=O)/C(=N\Nc1ccccc1Cl)Sc1cccc2cccnc12	.	.	.	.	.	/	/
O=C(O)CN1C(=O)/C(=C\c2ccccc2OCc2ccc(Cl)cc2Cl)SC1=S	/	/	/	/	55	31	45
NNc1nc(-c2ccccc2)cc(-c2ccccc2)n1	.	.	.	.	.	/	/
Brc1cccc(C2Nc3cccc4cccc(c34)N2)c1	/	/	/	/	44.2	.	.
COc1ccc(CCNC(=O)C23CCC(C)(C(=O)O2)C3(C)C)cc1OC (configuration not stated)	.	.	.	.	.	/	/
CC(C)c1ccc(N2C(=O)/C(=C/N(C)C)SC2=S)cc1	.	.	/	.	+	+	+
CC(=O)Nc1ccc(S(=O)(=O)Nc2nc(CN3CCOCC3)nc3sc4c(c23)CCCC4)cc1	.	.	.	.	.	/	/
Cc1cc(C(=O)NNC(=O)COc2c(C)cc(Br)cc2C)n[nH]1	/	/	/	/	.	/	/
O=c1ccc2c(-c3ccccc3)c3ccc(O)cc3oc-2c1	/	/	/	/	109.7	118.8	120.6
Cc1ccc2[nH]c(=O)c(C3C(C#N)=C(N)Oc4c3ccc3cccnc43)cc2c1 (configuration not stated)	.	60	.	.	44	37	58
N#Cc1c(SCC(=O)Nc2nc3ccccc3s2)sc2c(O)cc(=O)[nH]c12	/	/	/	/	57.3	.	71.6
O/N=C/c1cc(Br)ccc1OCc1ccccc1F	/	/	/	/	.	/	/
c1csc(C2Nc3cccc4cccc(c34)N2)c1	/	.	.	.	62.0	.	.
CCC(C)(NC=O)C(=O)Nc1c(C)cccc1C (configuration not stated)	.	.	/	.	.	/	/
SMILES	Mcl1 Noxa PPI	Mcl1-Bid inh	Mcl-1 Bim block	14-3-3 Bad PPI	MCL1-BIM inh	Bcl-xL conf	MCL1 inh confirm
COc1ccc(-c2oc(NC(=O)c3ccc(C)cc3)c(C#N)c2-c2ccc(OC)cc2)cc1	.	.	.	87[fluorescence artefact?]	.	/	/
O=c1[nH]c(S)c(/C=C2\C=Nc3ccccc32)s1	62	.	/	.	76	86	108
c1ccc(-n2cnc3ccccc32)nc1	/	/	/	/	.	/	/
C=CCNS(=O)(=O)c1cccc2cc(C(=O)O)c(O)cc12	.	.	.	.	97	.	.
C=CCn1c(SCC(=O)c2ccc(O)c(O)c2)nnc1-c1ccccc1OC	.	.	.	.	54.3	.	.
CCOc1ccccc1N1CN(C2CCCCC2)CNC1=S	.	.	/	.	51.7	.	.
